Experimental data published in PubChem BioAssay (NCI).
The panel holds about 83,000 compounds, 20% with a hit somewhere; the sample as a whole holds those more often.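 Cell lines were cultured in 96-well plates, exposed to a single compound concentration, and assessed for percent growth 48 hours later.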 Activity calls are given as the source filed them. Rule for the calls: active = growth percent below 10; inactive = the rest.

What was measured:
Experiment in all cases: NCI-60 one-dose screen, 48 h (100 = growth as untreated, 0 = no growth, -100 = all killed)
Settings in all cases: 10 µM unless noted
SR leukemia = system: SR leukemia
RPMI-8226 leukemia = system: RPMI-8226 leukemia
OVCAR-8 ovarian = system: OVCAR-8 ovarian
OVCAR-5 ovarian = system: OVCAR-5 ovarian
OVCAR-4 ovarian = system: OVCAR-4 ovarian
SK-OV-3 ovarian = system: SK-OV-3 ovarian
IGROV1 ovarian = system: IGROV1 ovarian
OVCAR-3 ovarian = system: OVCAR-3 ovarian
HS 578T breast = system: HS 578T breast
NCI/ADR-RES ovarian = system: NCI/ADR-RES ovarian
T-47D breast = system: T-47D breast
BT-549 breast = system: BT-549 breast
MDA-MB-435 melanoma = system: MDA-MB-435 melanoma
SW-620 colon = system: SW-620 colon
MCF7 breast = system: MCF7 breast
HCT-116 colon = system: HCT-116 colon
HCC-2998 colon = system: HCC-2998 colon
KM12 colon = system: KM12 colon

Measured: growth

COc1cc2oc(-c3cccc(C(=O)Nc4ccc5c(c4)OCO5)c3)cc(=O)c2c(O)c1OC
inactive: SR leukemia 75.9% | RPMI-8226 leukemia 79.8% | OVCAR-8 ovarian 30.6% | OVCAR-5 ovarian 88.9% | SK-OV-3 ovarian 91.4% | IGROV1 ovarian 81.6% | OVCAR-3 ovarian 89.5% | HS 578T breast 72.7% | NCI/ADR-RES ovarian 70.6% | T-47D breast 69.5% | BT-549 breast 84% | MDA-MB-435 melanoma 79.1% | SW-620 colon 84.5% | MCF7 breast 91.6% | HCT-116 colon 57% | HCC-2998 colon 105% | KM12 colon 70.6%
active: OVCAR-4 ovarian 0.0679%

COC(=O)N[C@H]1CCc2c(Cl)c(OC)c(OC)c(OC)c2-c2ccc(SC)c(=O)cc21
active: SR leukemia 2.15% | RPMI-8226 leukemia -5.28% | IGROV1 ovarian 9.16% | OVCAR-3 ovarian -46.2% | HS 578T breast 9.58% | NCI/ADR-RES ovarian 7.43% | BT-549 breast -4.69% | MDA-MB-435 melanoma -49.9% | HCT-116 colon 0.452% | KM12 colon 1.72%
inactive: OVCAR-8 ovarian 15.4% | OVCAR-5 ovarian 38.5% | OVCAR-4 ovarian 39.5% | SK-OV-3 ovarian 40.3% | T-47D breast 40.4% | SW-620 colon 16.1% | MCF7 breast 10.8% | HCC-2998 colon 21.5%

C/C(=N\NC(=O)CSc1nc2ccccc2c(=O)n1Cc1ccc(S(N)(=O)=O)cc1)c1ccc(F)cc1
inactive: SR leukemia 100% | RPMI-8226 leukemia 112% | OVCAR-8 ovarian 101% | OVCAR-5 ovarian 96.4% | OVCAR-4 ovarian 99.8% | SK-OV-3 ovarian 111% | IGROV1 ovarian 106% | OVCAR-3 ovarian 115% | HS 578T breast 102% | NCI/ADR-RES ovarian 104% | T-47D breast 96.7% | BT-549 breast 112% | MDA-MB-435 melanoma 104% | SW-620 colon 104% | MCF7 breast 96.1% | HCT-116 colon 102% | HCC-2998 colon 112% | KM12 colon 105%

N#C/C(=C\c1ccccn1)c1nc2cc(Cl)ccc2s1
inactive: SR leukemia 40.3% | RPMI-8226 leukemia 59.3% | OVCAR-8 ovarian 73.1% | OVCAR-5 ovarian 96.8% | OVCAR-4 ovarian 71.5% | SK-OV-3 ovarian 62.9% | IGROV1 ovarian 42% | OVCAR-3 ovarian 75.4% | HS 578T breast 53.7% | NCI/ADR-RES ovarian 77% | T-47D breast 27.7% | BT-549 breast 33.3% | MDA-MB-435 melanoma 74.7% | SW-620 colon 77.5% | MCF7 breast 37.1% | HCT-116 colon 55% | HCC-2998 colon 92.7% | KM12 colon 96.2%
